PubChem BioAssay AID485297 (National Center for Advancing Translational Sciences (NCATS), 2010)
The whole screen tested about 320,000 compounds, of which about 9,100 (2.8%) were called active. About 3% were inconclusive and are not listed. Many of the other results were omitted from the sample, so actives are more common in it than they were. A number with no mark means an inactive call. Calls come from the whole dose curve; as a rule, active = well fitted activation curve with a large enough effect; inconclusive = small, poorly fitted or top-dose-only effect; inactive = no such curve, though single readings can be large or run the other way.

Experiment: qHTS Assay for Rab9 Promoter Activators; note: nearly all actives have a fitted effect of over 60% in size; for activation, negative = inhibition: % of control where 0% means no effect
Settings: Huh7 Rab9 promoter-luciferase reporter, luminescence, 24 h; series mostly up to 9.22 µM; activation, negative = inhibition: at the top concentration
Description: NIH Chemical Genomics Center [NCGC] NIH Molecular Libraries Probe Production centers Network [MLPCN] MLPCN Grant: MH089537-01 Assay Submitter (PI): Yiannis A. Ioannou NCGC Assay Overview: Niemann Pick Type C (NPC) is a rare neurodegenerative lipidosis that is characterized by lipid storage in the endosomal/lysosomal system. Treatment modalities for this devastating disease are currently non-existent due to the severe obstacles associated with accessing the central nervous system with proteins or genes (Ioannou, 2000). We have developed a new paradigm, termed "Orphan Receptor Bypass Therapy" (ORByT), to address these disorders. This paradigm posits the existence of endogenous "suppressor" proteins whose expression can dramatically improve LSD pathogenesis. The goal is the identification/discovery of small chemical compounds that can modulate the expression of these proteins and provide a new treatment modality for these devastating disorders. One such protein whose overexpression reverses aspects of the NPC phenotype is Rab9. We have developed and optimized a cell based luciferase reporter assay in 1536 well format for the identification of up-regulators of the Rab9 promoter.
The Rab9 promoter is cloned in front of the luciferase reporter gene, therefore […] promoter activation results in luciferase expression. Frozen stock of the Rab9 promoter transfected Huh7 cells were obtained from the laboratory of Dr. Yiannis Ioannou (The Mount Sinai School of Medicine, New York, NY). Cells were propagated and maintained at NCGC in medium containing RPMI-1640 supplemented with 10% FBS, 2mM L-glutamine, and 50ug/ml penicillin/streptomycin. Cells were harvested in and plated for assays in OP-MEM I reduced-serum medium supplemented with 10% FBS. The Amplite luciferase reporter gene assay kit was purchased from ABD Bioquest and prepared/stored according to manufacturers recommendations. qHTS Assay Setup: 1.Dispensed 5ul of Huh7 cells stably expressing Rab9-luciferase at a density of 1500 cells per well 1536-well plates. 2.Incubate cells at 37C, 5% CO2, and 95% humidity for 2 hours. 3.Transferred 23nl per well of compound in DMSO solution. 4.Incubated at 37C, 5% CO2, and 95% humidity for 24 hours. 5.Dispensed 3ul per well of Amplite reagent(ABD Bioquest) per well. 6.Incubate at ambient for 10 minutes. 7.Read using the luminescence protocol on the ViewLux plate reader (Perkin Elmer).
Potency is the fitted concentration of half-maximal effect.

Row | SMILES | activation, negative = inhibition | Potency
1 | CC(C)c1ccc(N2CCN(C(=O)c3ccccc3NC(=O)/C=C(\C(=O)O)c3ccccc3)CC2)cc1 | 1.27% | 
2 | O=C(Nc1cccnc1)c1cc(Cl)ccc1Cl | 0.754% | 
3 | COc1ccc(-c2[nH]nc(-c3ccccc3)c2-c2nc3ccccc3[nH]2)cc1 | -2.29% | 
4 | O=C(NCC1CCCO1)c1ccc(S(=O)(=O)Nc2ccc(F)cc2)cc1 (stereo not given) | -3.46% | 
5 | O=S(=O)(NCc1ccc2c(c1)OCO2)c1cccc2nsnc12 | 1.17% | 
6 | CCS(=O)(=O)Nc1ccc(C(=O)NCCSc2ccccc2)cc1 | 23.1% | 
7 | COc1cc2ccccc2cc1C(=O)Nc1nc(C)c(C(C)=O)s1 |  | 3980 nM (active)
8 | COC(=O)[C@]1(C)CCC[C@@]2(C)C3CC[C@]4(OC(C)=O)C[C@@]3(CCC21)CC4=NO (stereo not given in full) | 0.822% | 
9 | O=C(CCNS(=O)(=O)c1ccccc1)NCCCc1ccccc1 | 2.02% | 
10 | C/C(=N\NC(=O)OC(C)(C)C)c1ccc[nH]1 |  | 2820 nM (active)
11 | Cc1cc(C)nc(Nc2ncn[nH]2)n1 | -0.93% | 
12 | CCN(C(=O)CSc1ncnc2sccc12)c1c(N)n(Cc2ccccc2)c(=O)[nH]c1=O | -3.4% | 
13 | COc1ccccc1N1CCN(C(=O)C2Cc3ccccc3CN2C(=O)c2ccco2)CC1 (stereo not given) | -6.97% | 
14 | O=C(C(=O)N1CCc2ccccc2C1)N1CCc2ccccc2C1 | -5.85% | 
15 | CN(CC(=O)Nc1ccc(F)c(F)c1F)C(=O)C1CC(=O)N(C2CCCC2)C1 (stereo not given) | -3.87% | 
16 | CC(=O)NC12CC3CC(C1)CC(C(=O)N1CCN(S(=O)(=O)c4cccs4)CC1)(C3)C2 | -2.99% | 
17 | CCN(CC(=O)Nc1c(F)cccc1F)C(=O)c1cnc(C)cn1 | 0.956% | 
18 | COc1ccccc1-c1nc(SC)n[nH]1 | 0.474% | 
19 | CSCCNC(=O)c1ccc2nc(Cc3ccccc3F)oc2c1 |  | 2820 nM (active)
20 | O=C(COC(=O)CCCN1C(=O)c2cccc3cccc(c23)C1=O)NC1CCS(=O)(=O)C1 (stereo not given) | -1.11% | 
21 | COc1ccc(CNC(=O)CNC(=O)c2sc3ccccc3c2Cl)cc1OC | 10.1% | 
22 | CCCCn1nc(C(=O)Nc2cccc(C(=O)NC3CC3)c2)c2ccccc2c1=O | 1.93% | 
23 | O=C(COC(=O)c1ccc2ncsc2c1)Nc1ccc(Cl)cc1 | 1.26% | 
24 | COc1ccc(C2Nc3ccccc3C(=O)N2Cc2ccccc2)cc1Cn1nnc2ccccc21 (stereo not given) | 1.82% | 
25 | CCCCC/C=C/C1=CC(=O)C[C@H](c2ccc(Cl)cc2)C1 | 1.49% | 
26 | CCCCOc1ccc(-c2nnc(-c3ccco3)o2)cc1 |  | 1410 nM (active)
27 | COc1cccc(NC(=O)CN(C)C(=O)CSC(=S)N2CCCC2)c1 | 11.8% | 

Row | SMILES | activation, negative = inhibition | Potency
28 | N/C(=N\OC(=O)c1ccc([N+](=O)[O-])cc1)c1ccccn1 |  | 316 nM (active)
29 | O=C(c1cc2ccccc2o1)N1CCN(S(=O)(=O)c2ccc(Cl)s2)CC1 | -5.02% | 
30 | CCc1ccc2oc(-c3ccc(N)cc3)nc2c1 |  | 501 nM (active)
31 | CC(=O)Oc1ccc2c(=O)oc(-c3ccc([N+](=O)[O-])cc3)nc2c1 | -3.36% | 
32 | C=CCn1c(C)cc(C(=O)CN2C(=O)c3ccccc3C2=O)c1C |  | 355 nM (active)
33 | COc1cccc(NC(=O)CN(C)CC(=O)c2c(N)n(Cc3ccccc3)c(=O)n(C)c2=O)c1 | 1.65% | 
34 | COc1ccc(C2=NOC(COC(=O)c3ccc4ccccc4n3)C2)cc1 (stereo not given) | -1.87% | 
35 | Cc1noc(C)c1-c1ccc2ncnc(NC(C)c3ccco3)c2c1 (stereo not given) | -2.48% | 
36 | Cc1cccc(NC(=O)Nc2nnc(-c3ccccc3)o2)c1 | -3.39% | 
37 | COc1ccc(C(=O)Nc2ccccc2C(=O)NCc2ccco2)cc1 | -0.959% | 
38 | S=C(Nc1cccnc1)Nc1ccccn1 | -1.03% [at 1.84 µM] | 
39 | O=C(c1ccc(N2CCOCC2)c([N+](=O)[O-])c1)N1CCN(S(=O)(=O)c2cccs2)CC1 | -3.99% | 
40 | Cc1ccc(COC(=O)CN2C(=O)NC3(CCCC3)C2=O)cc1 | 3.61% | 
41 | C=CCNC(=O)c1ccc(C)c(Br)c1 | -1.69% | 
42 | O=C(NCc1cccnc1)c1nc(-c2cccs2)no1 | 7.62% | 
43 | CC(=O)/C(C)=N/O | 3.38% [at 46.1 µM] | 
44 | O=C(Nc1cc(Cl)ccc1N1CCOCC1)c1ccc(N2CCCC2=O)cc1 | 0.25% | 
45 | Cc1ccc(-c2cc(C(=O)N/N=C/C=C/c3ccco3)c3ccccc3n2)cc1C | 8.94% | 
46 | Cc1ccc2oc(=O)c3cnn(CC(=O)N(Cc4ccco4)C4CCCCC4)c3c2c1 | 1.23% | 
47 | Cc1ccccc1CC1(CO)CCCN(C(=O)c2cc(-c3ccccc3)no2)C1 (stereo not given) | -4.08% | 
48 | COc1cccc(/C=C/C(=O)Nc2ccc3c(c2)OCCO3)c1 |  | 1260 nM (active)
49 | C=CCSc1nnc(NC(=O)c2ccc(NC(C)=O)cc2)s1 | 19.7% | 
50 | CC1CCN(C(=O)c2ccccc2NC(=O)Cc2ccccc2)CC1 | -2.62% | 
51 | Cc1cnc(C(=O)OCC(=O)N2CCc3ccccc32)cn1 | 5.77% | 
52 | CC(=O)c1ccc(S(=O)(=O)NCCC(=O)N2CCN(c3ccccn3)CC2)cc1 | -5.68% | 
53 | O=c1c2ccccc2ccc2ccc(P(=O)(O)O)cc12 | -4.2% | 
54 | O=C(Nc1ccon1)c1cccc(Cl)c1 | -2.87% | 

Row | SMILES | activation, negative = inhibition | Potency
55 | Cn1c(NC(=O)c2ccc3c(c2)OCO3)cc(=O)n(C)c1=O | -1.63% | 
56 | Cc1ccc(-c2csc(NC(=O)c3cccs3)n2)cc1 |  | 3550 nM (active)
57 | Cc1cc(C)cc(NC(=O)C(OC(=O)c2ccc(O)cc2)c2ccccc2)c1 (stereo not given) | 1.6% | 
58 | CCN(CC(=O)Nc1ccc(NC(C)=O)cc1)C(=O)CSC(=S)N1CCCC1 | -2.35% | 
59 | O=C(c1ccc(Cl)cc1)c1cnc(Nc2ccccc2)s1 |  | 3980 nM (active)
60 | O=C(/C=C/c1ccc(N2CCOCC2)cc1)c1ccccc1 |  | 4470 nM (active)
61 | Cc1ccccc1N/N=C/c1ccc(N2CCOCC2)cc1 |  | 2000 nM (active)
62 | S=c1[nH]nc(-c2cccnc2)n1/N=C/C(Cl)=C\c1ccccc1 |  | 3160 nM (active)
63 | Cc1ccc(C(=O)Nc2cccc3ncccc23)cc1[N+](=O)[O-] | -3.34% | 
64 | Cc1nn(-c2ccc([N+](=O)[O-])cc2)c(N)c1-c1ccccc1 |  | 1260 nM (active)
65 | CCn1c(SCC(=O)Nc2ccc3c(c2)OCCO3)nnc1-c1ccncc1 | -6.01% | 
66 | COC(=O)c1cc(NC(=O)C2C3C=CC(C3)C2C(=O)O)cc(C(=O)OC)c1 (stereo not given) | -9.89% | 
67 | O=S(=O)(c1ccc(SCc2ccc(Br)cc2)nc1)N1CCOCC1 | -2.87% | 
68 | COc1ccc(N(CC(=O)NCCSCc2cccc(Cl)c2)S(C)(=O)=O)cc1 | -0.778% | 
69 | COc1ccccc1C(CNC(=O)c1ccc(C)c(S(=O)(=O)N2CCCCC2)c1)N(C)C (stereo not given) | -2.47% | 
70 | CCOc1ncccc1C(=O)OCC(=O)Nc1cccc(S(=O)(=O)N2CCCCCC2)c1 | -0.596% | 
71 | COC(=O)CNS(=O)(=O)c1ccc(Cc2ccc(S(=O)(=O)NCC(=O)OC)cc2)cc1 |  | 1260 nM (active)
72 | CCC(=O)Nc1ccc2nn(-c3ccc(F)cc3)nc2c1 |  | 631 nM (active)
73 | O=C(CN1CCN(c2ccccc2O)CC1)NC(=O)NCc1ccccc1 | 0.0733% | 
74 | COc1ccc(CCNC(=O)CSc2nnc(CNC(=O)c3cccs3)o2)cc1OC | -2.09% | 
75 | CC1CCc2sc(C(=O)NCC(c3ccco3)N3CCCCC3)cc2C1 (stereo not given) | -7.28% | 
76 | Cc1ccc(S(=O)(=O)CC(=O)Nc2nnc(C)s2)cc1 | -2.65% | 
77 | COc1cc(NC(=O)c2ccc3c(c2)OCO3)ccc1NC(=O)c1cccs1 | 4.9% | 
78 | CC(=O)c1ccc(OCCCC(=O)Nc2ccc(C)c(S(=O)(=O)N3CCOCC3)c2)cc1 | -10.3% | 
79 | CCN(CC)CCCNC(=O)COc1ccc2oc3c(c2c1)CCCC3 | 1.01% [at 1.84 µM] | 
80 | CCCC(=O)N(CCN1CCOCC1)c1nc2ccc(OCC)cc2s1 | 6.31% | 
81 | Cn1c(-c2ccc(F)cc2)cc2onc(-c3ccccc3Cl)c2c1=O |  | 891 nM (active)

Row | SMILES | activation, negative = inhibition | Potency
82 | CCN(CC)c1ccc(C(=O)N/N=C/c2ccc(N3CCOCC3)cc2)cc1 | 0.331% | 
83 | CCOc1cccc(-n2nnnc2-c2ccc(OC)cc2)c1 | -39.7% | 
84 | O=C(CCS(=O)(=O)Cc1ccccc1)Nc1ccc2c(c1)OCCO2 | -1.29% | 
85 | CC(=O)c1sc(N/N=C\c2ccc(C)cc2)nc1C |  | 2000 nM (active)
86 | O=C(Nc1ccc2c(c1)OCO2)c1ccc(N2C(=O)c3ccccc3C2=O)cc1 | 7.16% | 
87 | COc1cc(SC)ccc1C(=O)NCCOc1ccccc1Cl |  | 3980 nM (active)
88 | COc1ccccc1-n1nnnc1SCC(=O)NC(=O)Cc1ccccc1 | -6.08% | 
89 | NC(=O)COC(=O)/C=C/c1ccc2ccccc2n1 | 1.99% | 
90 | COc1ccc(CNC(=O)COC(=O)c2c(C)nn(-c3ccccc3)c2C)cc1OC | -7.89% | 
91 | CN(C)S(=O)(=O)c1cc(C(=O)Nc2ccn(C)n2)c(Cl)cc1Cl | -3.56% | 
92 | O=C(Nc1nc2cc3c(cc2s1)OCCO3)c1cccc(S(=O)(=O)N2CCOCC2)c1 | 6.06% | 
93 | O=C(/C=C/c1ccccc1)Nc1nnc(SCC(=O)c2ccc3ccccc3c2)s1 | 3.06% | 
94 | CCc1ccc(CN(C)C(C)C(=O)Nc2ccc(S(=O)(=O)N3CCCC3)cc2)cc1 (stereo not given) | -0.394% | 
95 | Cc1ccc(OCCCC(=O)Nc2ccc3c(c2)OCCO3)cc1 | -3.01% | 
96 | COc1cc(C(c2c(NC(=O)c3ccco3)sc(C)c2C)N2CCOCC2)cc(OC)c1OC (stereo not given) | 0.98% | 
97 | COc1cccc(C2=CC(=O)C[C@H](c3ccc(OC)c(OC)c3)C2)c1 | 0.14% | 
98 | CC(=O)Nc1ccc(/C=N/NC(=O)c2cccs2)cc1 |  | 1260 nM (active)
99 | O=C(CCc1ccccc1F)N1CCN(c2ccccc2)CC1 | 3.89% | 
100 | Cc1ccc(Oc2cnn(-c3ccccc3)c(=O)c2Br)cc1 | 0.736% | 
101 | Cc1ccc(C(=O)NNC(=O)c2cccs2)cc1 |  | 2820 nM (active)
102 | CN(C)/C=C/C(=O)c1ccccc1F | 7.12% | 
103 | CCN(c1ccccc1)S(=O)(=O)c1cccc(C(=O)NCc2ccccc2CN2CCOCC2)c1 | -2.11% | 
104 | CCOC(=O)N1CCN(C(=O)COc2ccc3oc4c(c3c2)CCCC4)CC1 | 8.64% | 
105 | Cc1ccc(-c2nn(-c3ccccc3)cc2C(=O)NC2CCC(O)CC2)cc1 (stereo not given) | 14.2% | 
